Data: the supplement of paper PMC9694430

Experiments:
Experiment in all cases: thermal shift delta Tm vs DMSO control; higher = stronger stabilization (binding)
Conditions in all cases: 12.5 µM; protein concentration 2 µM
LOC_OS01G01410-cb001 = system: LOC_OS01G01410-cb001
Method in brief: (§1)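 Rice kinase domain constructs, made in E. coli and purified, were placed in 96-well plates at 2 μM in 19.5 μl of 100 mM potassium phosphate pH 7.5, 150 mM NaCl, 10% glycerol and 5 × SYPRO Orange, with compound in DMSO. A temperature ramp from 25°C to 95°C at 0.05°C/s was used for differential scanning fluorimetry. The melting temperature shift is a triplicate mean compared with DMSO-only protein, derived from Boltzmann fits.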

LOC_OS01G02750-cb003 = system: LOC_OS01G02750-cb003
Method in brief: as §1

LOC_OS01G10900-cb004 = system: LOC_OS01G10900-cb004
Method in brief: as §1

LOC_OS01G13800-cb001 = system: LOC_OS01G13800-cb001
Method in brief: as §1

LOC_OS01G14860-cb001 = system: LOC_OS01G14860-cb001
Method in brief: as §1

LOC_OS01G21960-cb002 = system: LOC_OS01G21960-cb002
Method in brief: as §1

LOC_OS01G39600-cb002 = system: LOC_OS01G39600-cb002
Method in brief: as §1

LOC_OS01G48390-cb002 = system: LOC_OS01G48390-cb002
Method in brief: as §1

LOC_OS01G51400-cb002 = system: LOC_OS01G51400-cb002
Method in brief: as §1

LOC_OS01G52050-cb004 = system: T1, LOC_OS01G52050-cb004
T1 sequence (whole entry): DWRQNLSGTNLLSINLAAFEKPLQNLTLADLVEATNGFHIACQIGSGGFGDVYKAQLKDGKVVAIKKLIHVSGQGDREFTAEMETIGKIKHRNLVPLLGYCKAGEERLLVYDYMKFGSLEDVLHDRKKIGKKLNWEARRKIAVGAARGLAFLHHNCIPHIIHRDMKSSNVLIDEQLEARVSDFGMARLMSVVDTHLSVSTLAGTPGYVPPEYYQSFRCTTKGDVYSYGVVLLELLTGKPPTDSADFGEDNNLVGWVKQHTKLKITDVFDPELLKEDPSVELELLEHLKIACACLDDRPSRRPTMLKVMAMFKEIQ
Method in brief: as §1
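Note: purified Escherichia coli-expressed rice kinase domain construct.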

Structure (SMILES)	thermal shift delta Tm (LOC_OS01G01410-cb001) [°C]	thermal shift delta Tm (LOC_OS01G02750-cb003) [°C]	thermal shift delta Tm (LOC_OS01G10900-cb004) [°C]	thermal shift delta Tm (LOC_OS01G13800-cb001) [°C]	thermal shift delta Tm (LOC_OS01G14860-cb001) [°C]	thermal shift delta Tm (LOC_OS01G21960-cb002) [°C]	thermal shift delta Tm (LOC_OS01G39600-cb002) [°C]	thermal shift delta Tm (LOC_OS01G48390-cb002) [°C]	thermal shift delta Tm (LOC_OS01G51400-cb002) [°C]	thermal shift delta Tm (LOC_OS01G52050-cb004) [°C]
COc1cc2ncnc(Nc3cccc(Cl)c3F)c2cc1OC(=O)N1CCN(C)C[C@H]1C	0.74	0.31	0.52	-0.2	0.07	0.37	-0.74	0.45	0.35	-0.17
CN(C)C/C=C/C(=O)Nc1cc2c(Nc3ccc(F)c(Cl)c3)ncnc2cc1O[C@H]1CCOC1 [Afatinib (BIBW2992) Dimaleate]	0.1	2.11	5.05	0.72	3.86	1.14	1.17	2.48	0.14	1.67
O=C(NOCC1CC1)c1ccc(F)c(F)c1Nc1ccc(I)cc1Cl	1.01	11.3	1.62	0.71	1.37	1.16	1.41	1.28	0.54	2.25
Cc1ccc(S(=O)(=O)/C=C/C#N)cc1	-0.23	-1.35	-0.53	-0.18	-0.19	0.75	-1.97	2.88	0.21	-1.44
CC(=O)c1c(C)c2cnc(Nc3ccc(N4CCNCC4)cn3)nc2n(C2CCCC2)c1=O	0.65	0.74	0.47	-0.38	2.26	0.28	0.65	0.1	0	0.98
O=c1ncn2nc(Sc3ccc(F)cc3F)ccc2c1-c1c(Cl)cccc1Cl	0.07	0.77	0.61	0.23	0.42	0.49	-0.38	0.32	0.15	0.02
CC[C@@](C)(Nc1ccnc(-c2c[nH]c3ncccc23)n1)C(=O)NCC(F)(F)F [Decernotinib (VX-509)]	0.58	1.32	-0.38	0.4	0.78	3.1	-0.05	1.08	0.22	0.18
C[C@@H](N)c1ccc(C(=O)Nc2ccnc3[nH]ccc23)cc1	0.24	1.16	0.32	0.63	1.44	1.78	0.74	0.45	0.27	1.35
C=CC(=O)Nc1cccc(Sc2nc(Nc3ccc(N4CCN(C)CC4)cc3)ncc2Cl)c1	3.81	1.58	5.27	-0.1	1.89	0.88	6.99	7.06	1.43	4.22
C=CC(=O)Nc1cc(Nc2nccc(-c3c[nH]c4ccccc34)n2)c(OC)cc1N(C)CCN(C)C	0.92	0.98	0.33	0.08	0.37	0.6	0.12	0.83	0.34	0.96
C[C@H](Nc1ncnc2nc[nH]c12)c1cc2cccc(Cl)c2c(=O)n1-c1ccccc1 [Duvelisib (IPI-145, INK1197)]	-0.46	0.34	0.09	-0.35	0.37	0.25	-0.51	1.02	0.38	0.47
CC(C)(C#N)c1ccc(N2C(=O)OCc3cnc4ccc(-c5cnc6ccccc6c5)cc4c32)cc1	0.56	1.19	0.21	0.42	0.26	0.66	0.12	0.59	0.65	0.6
CC(C)NC(=O)COc1cccc(-c2nc(Nc3ccc4[nH]ncc4c3)c3ccccc3n2)c1	0.42	0.09	0.99	0.46	1.95	1.23	-0.3	0.33	-0.24	1.34
COc1c(C)c(C(=O)c2ccc(N)c(C(=O)O)c2)n2ccccc12	0.21	1.05	0.42	-0.23	0.24	0.79	-11.6	0.46	0.21	0.12
CS(=O)(=O)N1CCc2c(-c3cnc(N)nc3)nc(N3CCOCC3)nc21	0.53	3.27	-0.12	0.32	0.7	0.72	-0.17	0.96	0.18	0.32
N#Cc1cnc(Nc2cc(NC[C@H]3CNCCO3)c(C(F)(F)F)cn2)cn1	0.36	2.89	0.47	-0.18	2.93	0.6	0.93	2.58	0.75	5.23
CS(=O)(=O)N1CCN(Cc2cc3nc(-c4cccc5[nH]ncc45)nc(N4CCOCC4)c3s2)CC1 [Pictilisib (GDC-0941)]	1.2	0.47	0.85	0.43	1.21	0.24	0.57	2.14	-0.08	-0.11
COc1ccc(COc2cc3oc(=O)c4cc(C(C)O)ccc4c3cc2OC)cc1 (stereo not given) [Palomid 529 (P529)]	0.67	0.16	1.07	0.03	0.14	0.64	-0.21	0.4	0	0.04
C=CC(=O)N1CCC[C@@H](n2nc(-c3ccc(Oc4ccccc4)cc3)c3c(N)ncnc32)C1	0.18	0.65	0.59	0.2	0	0.24	0.74	0.52	0.21	0.5

Structure (SMILES)	thermal shift delta Tm (LOC_OS01G01410-cb001) [°C]	thermal shift delta Tm (LOC_OS01G02750-cb003) [°C]	thermal shift delta Tm (LOC_OS01G10900-cb004) [°C]	thermal shift delta Tm (LOC_OS01G13800-cb001) [°C]	thermal shift delta Tm (LOC_OS01G14860-cb001) [°C]	thermal shift delta Tm (LOC_OS01G21960-cb002) [°C]	thermal shift delta Tm (LOC_OS01G39600-cb002) [°C]	thermal shift delta Tm (LOC_OS01G48390-cb002) [°C]	thermal shift delta Tm (LOC_OS01G51400-cb002) [°C]	thermal shift delta Tm (LOC_OS01G52050-cb004) [°C]
C#Cc1cccc(Nc2ncnc3cc4c(cc23)OCCOCCOCCO4)c1 [Icotinib]	-0.52	0.8	0.96	0.01	0.16	0.74	2.84	2.19	0.45	0.36
CC1=C(C(=O)Nc2cc3cn[nH]c3cc2F)C(c2ccc(C(F)(F)F)cc2)CC(=O)N1 (stereo not given)	0.57	-0.19	0.11	0.54	0.16	0.33	-0.15	-0.18	-0.23	0
COc1ccc([C@@H]2OC[C@H]3[C@@H]2CO[C@@H]3c2ccc(O[C@@H]3O[C@H](CO)[C@@H](O)[C@H](O)[C@H]3O)c(OC)c2)cc1OC [Forsythin]	0.23	1.02	0.51	-0.29	0.27	0.16	-0.84	0.13	0.31	1.57
COc1ccc(F)c(F)c1C(=O)c1cnc(NC2CCN(S(C)(=O)=O)CC2)nc1N	0.43	-0.36	0.34	-0.08	2.35	0.93	0.19	0.42	-0.07	-0.14
CO[C@H]1C[C@@H]2CC[C@@H](C)[C@@](O)(O2)C(=O)C(=O)N2CCCC[C@H]2C(=O)O[C@H]([C@H](C)C[C@@H]2CC[C@@H](OC(=O)C(C)(CO)CO)[C@H](OC)C2)CC(=O)[C@H](C)/C=C(\C)[C@@H](O)[C@@H](OC)C(=O)[C@H](C)C[C@H](C)/C=C/C=C/C=C/1C	1	0.76	0.53	0.18	0	0.4	0.18	0.44	0.1	0.73
CN(c1ccccc1CNc1nc(Nc2ccc3c(c2)CC(=O)N3)ncc1C(F)(F)F)S(C)(=O)=O	2.5	7.01	2.35	0.34	5.2	2.72	8.33	3.62	1.93	8.95
CC(C)(C)NS(=O)(=O)c1cncc(-c2cc(F)c3nc(N)nn3c2)c1	0.2	0.93	0.04	0.1	0.32	0.56	0.65	0.32	0.36	0.57
Cc1cn(-c2cc(NC(=O)c3ccc(C)c(Nc4nccc(-c5cnccn5)n4)c3)cc(C(F)(F)F)c2)cn1 [Radotinib]	0.24	1.63	2.41	0.87	0.52	0.96	-0.12	0.73	0.16	0.51
Cc1ccc(NC(=O)c2ccc(CN3CC[C@H](N(C)C)C3)c(C(F)(F)F)c2)cc1Nc1nccc(-c2cncnc2)n1 [Bafetinib (INNO-406)]	0.65	0.59	0.73	0.04	0.5	0.66	-0.18	1.17	0.46	0.61
CC1(C)CNc2cc(NC(=O)c3cccnc3NCc3ccncc3)ccc21 [Motesanib Diphosphate (AMG-706)]	1.13	0.81	0.63	0.38	0.51	0.76	-0.19	0.41	-0.07	-0.22
CNC(=O)c1ccccc1Nc1nc(Nc2ccc(N3CCOCC3)cc2OC)ncc1Cl	0.74	1.05	1.53	-0.3	0.28	0.37	-6.71	0.8	0.36	1.17
CCCS(=O)(=O)Nc1ccc(F)c(C(=O)c2c[nH]c3ncc(-c4ccc(Cl)cc4)cc23)c1F [Vemurafenib (PLX4032, RG7204)]	3.81	7.84	6.74	1.27	4.3	2.86	11.7	3.18	1.03	11.1
c1cc(-c2cnn3cc(-c4ccc(OCCN5CCCCC5)cc4)cnc23)ccn1 [Dorsomorphin 2HCl]	4.71	10.2	8.66	0.11	2.59	3	7.6	5.88	0.21	6.74
CNc1nc(-c2ccc3c(N)n[nH]c3c2)cc(N2C[C@@H](C(=O)NC3CCCCC3)CC[C@H]2C)n1	-0.44	0.32	0.09	0.25	0.55	1.02	-5.84	0.39	0.44	0.02
COc1ncc(-c2ccc3nccc(-c4ccnnc4)c3c2)cc1NS(=O)(=O)c1ccc(F)cc1F	1.94	1.21	0.23	0.27	1.9	1.2	3.65	0.45	0.55	1.09
CCC[C@H](NC(=O)/C(C#N)=C/c1cccc(Br)n1)c1ccccc1 [Degrasyn (WP1130)]	-2.54	-8.18	0.28	0.06	-2.02	0.19	-4.1	-0.09	-1.59	-3.54
O=C(Nc1nccs1)C(c1cc(F)ccc1O)N1Cc2ccccc2C1=O (stereo not given)	0.29	0.35	0.25	-0.01	0.4	0.48	-0.23	-0.1	-0.02	-0.31
O=c1cc(N2CCOCC2)oc2c(-c3ccc4c(c3)OCCO4)csc12	0.37	2.36	3.38	-0.36	2.26	0.76	0.21	1.47	0.47	4.58
Cn1cnc(N)c2ncnc1-2 [3-Methyladenine (3-MA)]	0.6	5.26	0.17	-0.02	-0.3	0.32	0.46	1.12	0.76	0.09
